Test results: PubChem BioAssay AID624488 (Broad Institute, 2012)
Entries with a potency or affinity are not part of this list. Calls of active or inactive are those of the source.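 Rule for the calls: active = compounds that lower cell ATP signal, with a fitted half-maximal concentration within a set limit; inconclusive = flat curve with moderate signal loss, or poor fit; inactive = the rest.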

Assay: viability loss in MITF-independent A375 cells – cell-based, CellTiter-Glo luminescence, dry powder, set 6, counter-screen for MITF inhibitor project, dose response (AID 624488)
Conditions: CellTiter-Glo ATP luminescence, 24 h; series mostly up to 35 µM

O=C1C=C(NS(=O)(=O)c2ccccc2)C(=O)c2ccccc21
outcome: inactive

NC1=C(NS(=O)(=O)c2ccc(Br)cc2)C(=O)c2ccccc2C1=O
outcome: inactive

NC1=C(NS(=O)(=O)c2cccs2)C(=O)c2ccccc2C1=O
outcome: inactive

NC1=C(NS(=O)(=O)c2ccc(Br)s2)C(=O)c2ccccc2C1=O
outcome: inactive

O=C1C(NS(=O)(=O)c2ccccc2)=C(c2ccccc2)C(=O)c2ccccc21
outcome: inactive

CNC1=CC(=O)c2ccccc2C1=O
outcome: inactive

O=C1C=C(NS(=O)(=O)c2cccs2)C(=O)c2ccccc21
outcome: inactive

O=C1C=C(NS(=O)(=O)c2ccc(Br)cc2)C(=O)c2ccccc21
outcome: inactive
